The panel holds about 79,000 compounds, 15% with a hit somewhere; the sample as a whole holds those more often. A number with no mark means an inactive call. Calls of active or inactive are those of the source. Rule as the data show it: active = growth inhibition above about 70%; inactive = the rest.
What was measured:
[1] = NCI Yeast Anticancer Drug Screen. Data for the rad50 strain (AID 155);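 also: 0% = growth of vehicle-only cultures of the same strain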; details: S. cerevisiae rad50 strain growth inhibition; at 50.0 µM; active compounds read high
How it was run: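 Inhibition values express reduced yeast growth in compound-treated cultures relative to vehicle-treated controls.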

[2] = NCI Yeast Anticancer Drug Screen. Data for the mec2-1 strain (AID 157); details: S. cerevisiae mec2-1 strain, at 50.0 µM, active compounds read high
How it was run: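 Cells of the genetically defined mec2-1 yeast strain are incubated with test compound. Inhibition of growth is calculated against vehicle-treated controls.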

[3] = NCI Yeast Anticancer Drug Screen. Data for the sgs1 mgt1 strain (AID 161);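 also: 0% = growth of cultures given vehicle only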; details: S. cerevisiae sgs1 mgt1 strain, at 50.0 µM, active compounds read high
How it was run: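 Genetically altered yeast, compound exposure, growth inhibition relative to vehicle.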

[4] = NCI Yeast Anticancer Drug Screen. Data for the cln2 rad14 strain (AID 165);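 also: 0% = growth equal to vehicle treated cultures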; details: S. cerevisiae cln2 rad14 strain, at 50.0 µM, active compounds read high
How it was run: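 The screen exposed genetically defined yeast (cln2 rad14) to test compounds and scored growth inhibition relative to vehicle-treated controls.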

[5] = NCI Yeast Anticancer Drug Screen. Data for the bub3 strain (AID 167); details: S. cerevisiae bub3 mutant strain, at 50.0 µM, active compounds read high
How it was run: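 Steps: expose the mutant yeast strain to compound; grow alongside vehicle-treated cultures; measure growth; express inhibition against the vehicle cultures.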

[6] = NCI Yeast Anticancer Drug Screen. Data for the mlh1 rad18 strain (AID 175); details: S. cerevisiae mlh1 rad18 strain growth inhibition; at 50.0 µM; active compounds read high
How it was run: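 Compound-treated yeast growth, normalised to vehicle controls. Strain bears defined DNA repair mutations.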

Row | Structure (SMILES) | growth inhibition [1] | growth inhibition [2] | growth inhibition [3] | growth inhibition [4] | growth inhibition [5] | growth inhibition [6]
1 | CCOC(=S)SC(=S)SC(=S)OCC | 1.15% | -27.1% | 2.6% | -27.8% | -7.75% | -22.2%
2 | C=CCOCc1ccc(C(C)(C)CC(C)(C)C)cc1 | -5.25% | 13.5% | 8.6% | -75.5% | 16.1% | 15.7%
3 | OCc1ccccc1CC(O)c1ccccc1 (stereo not drawn) | -23.7% | -17.3% | -20.2% | -4.65% | 0.05% | -59.4%
4 | COC(=O)c1cccn1C(=O)c1ccc(C)c(OCc2ccccc2)c1[N+](=O)[O-] | 1.6% | -15.8% | 4.95% | -8.3% | 18.5% | 8.05%
5 | CCOC(=O)c1cc(CC)sc1N | -1.55% | -9.75% | 10.7% | -10.2% | 12.2% | -12.5%
6 | O=C(O)Cc1ccc2ccccc2c1Br | -8.5% | 13.1% | 1.8% | 22.8% | -8.6% | 14.3%
7 | CC(C)c1ccc2c(c1)CCC1C2(C)CCCC1(C)C(O)c1ccccc1 (stereo not drawn) | 9.45% | -6.65% | 8.6% | -17.1% | 8.05% | 32.1%
8 | O=S(=O)(O)SCC1=NCCN1 | 17.9% | -5.1% | -3.55% | -34.9% | 11.2% | 9.85%
9 | CN(C)CCCNCc1c[nH]c(=O)[nH]c1=O | -4.75% | 6.55% | -9.9% | -7.4% | -4.85% | -25.9%
10 | CC(C)CSC(SCC(C)C)C(O)C(O)C(O)CO (stereo not drawn) | -6.85% | 3% | 5.4% | -35.2% | 10.2% | 6%
11 | COc1ccc(-c2nnc3cc(C)n4nnnc4n23)cc1OC | 5.3% | 5.55% | 13.7% | 9.1% | 11.6% | 16.2%
12 | CN1C(=O)c2ccccc2N(C)C(=O)c2ccccc21 | 0.9% | -15.1% | 11.3% | -2.45% | 4.85% | 12%
13 | CN(C)C=Nc1c2c(nc3ccccc13)CCCC2 | -35.4% | -16.4% | -8.8% | 7.4% | 18.9% | 18.4%
14 | CC1=C(N2CCCCC2)S(=O)(=O)c2ccccc2C1 | 42.6% | 3.6% | 26.5% | -19.6% | 8.15% | 44%
15 | C#CCN | 9.25% | 2% | 2.8% | 3.75% | 8.05% | -12.7%
16 | CCS(=O)(=O)Nc1ccc(NS(=O)(=O)CC)cc1 | 39.7% | 11.3% | 29.1% | 16.5% | 17.9% | 25.4%
17 | CN(C)CCN(CCN(C)C)CCN(C)C | 6.85% | -21.5% | 12.3% | 9.45% | 25.1% | 14.6%
18 | O=C(/C=C\c1ccccc1)OC(c1ccccc1)c1ccc(Br)cc1 (stereo not drawn) | 17.9% | 6.25% | 14.1% | -3.95% | -3.4% | 8%
19 | COC(=O)C1OC(O[C@H]2CC[C@]3(C)[C@H]4CC=C5[C@@H]6CC(C)(C)CC[C@]6(C(=O)OC6OCC(O)C(O)C6OC6OC(C)C(OC7OCC(OC8OCC(O)C(O)C8O)C(O)C7O)C(O)C6O)[C@H](O)C[C@@]5(C)[C@]4(C)CC[C@H]3C2(C)C)C(O)C(O)C1O (stereo partly drawn) | 26.3% | 17% | 10.3% | 11.9% | 42.6% | 32.2%

Row | Structure (SMILES) | growth inhibition [1] | growth inhibition [2] | growth inhibition [3] | growth inhibition [4] | growth inhibition [5] | growth inhibition [6]
20 | O=[N+]([O-])c1ccc(-c2nnn(Cc3ccco3)c2N2CCCCC2)cc1 | 69.6% | 70.7% (active) | 91.2% (active) | 84.2% (active) | 95.7% (active) | 81.3% (active)
21 | CC(=O)OC1C=C(C=O)C(O)(C=O)C2(C)CCCC(C)(C)C12 (stereo not drawn) | -20.2% | -29.5% | -18.6% | 7.95% | 8.65% | -17.6%
22 | Cc1cn(C2CC(N=[N+]=[N-])C(CO)O2)c(=O)[nH]c1=O (stereo not drawn) | -0.7% | -0.4% | -39.5% | 14.1% | 0.05% | -15.6%
23 | O=[N+]([O-])c1ccc(S(=O)(=O)N/N=C/c2cccc([N+](=O)[O-])c2)cc1 | -8.15% | -13.2% | 1.1% | -15% | 0.35% | -12.1%
24 | COc1ccc(C2=C(N)c3cc(OC)ccc3C2=O)cc1 | 41.1% | 12.3% | 33% | -0.3% | 32.1% | -24.8%
25 | c1ccc(CCc2ccccn2)nc1 | 22.9% | 0.8% | -13.6% | 7.2% | 9.5% | 1.45%
26 | COc1ccc2c(c1OC)CN1CCc3cc4c(cc3C1=C2)OCO4 | 15.9% | -3.95% | -9.95% | 2.35% | 8.15% | 12.9%
27 | CNC(=S)N(C1CCCCC1)C1CCCCC1 | 26% | -13.4% | -2.2% | -15% | -10.1% | 37%
28 | CC(C)(O)CCC(O)C(C)(O)C1CCC2(O)C3=CC(=O)C4(O)CC(O)C(O)CC4(C)C3CCC12C (stereo not drawn) (tested in a mixture with another compound) | -5.3% | -17.9% | 6.15% | -12.2% | -17.4% | -47.7%
29 | CCOc1ccc(/C=C2/C(=O)N(/C=C3/C(=O)Oc4ccccc4C3=O)C(=NC(C)=O)N2C)cc1 | 8.75% | -13% | -10.8% | 12.7% | -1.85% | 2.35%
30 | O=C1C(O)=CC(=C(c2ccccc2)c2ccccc2)c2cc(Br)ccc21 | 33.7% | 26.2% | 44.4% | 8.9% | 11.4% | 34.1%
31 | CC(=O)NC1(C)CC[C@H]2CC1C(C)=NC2(C)C (stereo partly drawn) | -13.2% | -3.95% | -6.9% | 2.85% | -8.15% | -14.3%
32 | OCCNc1nc(NCCO)c2cn[nH]c2n1 | 0.5% | 0.45% | -1.15% | -12.7% | 5.75% | 0.55%
33 | CC(=O)OCC1OC(n2c3c(cc(C#N)c2=S)CCCCCC3)C(OC(C)=O)C(OC(C)=O)C1OC(C)=O (stereo not drawn) | 22.2% | 4.45% | 12.1% | -12.8% | -4% | 33.4%
34 | CC1=CN2C(c3ccc(Cl)cc3)=NON(c3ccc(C)cn3)C2C=C1 (stereo not drawn) | -21.6% | -4.75% | 0.65% | -50.8% | 5.25% | 8.35%
35 | NCCNC(=O)Cc1cccs1 | 1.5% | -8.5% | -12.4% | -21.6% | 4.45% | -0.8%
36 | CC1OC(O[C@@H]2OC=C(C=O)[C@@]3(O)CC[C@H](C)[C@@H]23)C(O)C(O)C1O (stereo partly drawn) | 16.2% | -10.4% | 9.1% | 7.6% | -6.1% | -39.2%
37 | c1cc[n+]2cc3c(ccc4cc5cccc[n+]5cc43)cc2c1 | 17.4% | 11.1% | 31.4% | 58% | -2.3% | 11.6%
38 | COc1ccc(OC)c(NC(=O)SC(C)C)c1 | -5.3% | -21.8% | -9.45% | 0.15% | 18.2% | -3.65%

Source: PubChem BioAssay (NCI)
